Screening results (PubChem BioAssay)
HT1080 IDH1KD tx – kills HT-1080 cells with IDH1 knockdown. HT-1080 IDH1 knockdown viability, ATP luminescence, 48 h. Potency, µM (highest dose often 46.1 µM), inactives show top-dose activity, negative = toxicity, usual class: cytotoxic. 2% of 360,000 active;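 further: potency means the concentration at half of the fitted maximal effect; 0% = DMSO wells and -100% = cell-free medium wells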
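Viability of IDH1-knockdown HT-1080 fibrosarcoma cells was assessed by CellTiter-Glo after 48 h at 37 °C with titrated compound; concentration-effect curves were classified by fit quality and response size.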
TDP1 cell noCPT – qHTS for Inhibitors of human tyrosyl-DNA phosphodiesterase 1 (TDP1): qHTS in cells in absence of CPT; DT40 Tdp1-/- hTDP1 cells, no CPT, ATP luminescence, 48 h; Potency, µM (titrated, usually from 46.2 µM), inactives show top-dose activity change, negative = growth inhibition, usual class: inhibitors; 15% of 420,000 active; AID 686978, 2013; further: potency means the concentration at half of the fitted maximal effect; nearly all actives have a fitted effect of over 55% in size
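Cells were dispensed at 400 per well, compounds added by pin tool, plates incubated ≥48 hr at 37 °C, then CellTiter-Glo added for 30 min at room temperature before luminescence reading. Line: DT40 Tdp1-/- complemented with hTDP1; camptothecin omitted.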
IL-1B inflam inh – inflammasome signaling inhibition, IL-1 beta readout; THP-1 LPS/ATP IL-1B secretion, AlphaLISA, 16 h; stronger effect = lower value; activity change, % at 57.5 µM; 4.7% of 360,000 active; AID 743279; in the data active means activity change below about -50%; inconclusive means mostly about -30% to -49%
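Secreted IL-1B measured by AlphaLISA bead assay after 16 h compound exposure of THP-1 cells; compounds (final up to 57.5 uM) added 1 h before LPS (250 ng/mL) and ATP (1.25 mM) stimulation; lower signal means less secretion.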
ALOX12 inh – inhibitors of human 12S-lipoxygenase ALOX12; 1.1% of 580,000 active; P18054; Potency, µM (highest dose often 108 µM), inactives show at the top dose activity change, negative = inhibition, usual class: inhibitors; purified 12hLO, xylenol orange hydroperoxide absorbance; further: potency means the concentration at half of the fitted maximal effect
Target sequence (P18054 whole entry, looked up): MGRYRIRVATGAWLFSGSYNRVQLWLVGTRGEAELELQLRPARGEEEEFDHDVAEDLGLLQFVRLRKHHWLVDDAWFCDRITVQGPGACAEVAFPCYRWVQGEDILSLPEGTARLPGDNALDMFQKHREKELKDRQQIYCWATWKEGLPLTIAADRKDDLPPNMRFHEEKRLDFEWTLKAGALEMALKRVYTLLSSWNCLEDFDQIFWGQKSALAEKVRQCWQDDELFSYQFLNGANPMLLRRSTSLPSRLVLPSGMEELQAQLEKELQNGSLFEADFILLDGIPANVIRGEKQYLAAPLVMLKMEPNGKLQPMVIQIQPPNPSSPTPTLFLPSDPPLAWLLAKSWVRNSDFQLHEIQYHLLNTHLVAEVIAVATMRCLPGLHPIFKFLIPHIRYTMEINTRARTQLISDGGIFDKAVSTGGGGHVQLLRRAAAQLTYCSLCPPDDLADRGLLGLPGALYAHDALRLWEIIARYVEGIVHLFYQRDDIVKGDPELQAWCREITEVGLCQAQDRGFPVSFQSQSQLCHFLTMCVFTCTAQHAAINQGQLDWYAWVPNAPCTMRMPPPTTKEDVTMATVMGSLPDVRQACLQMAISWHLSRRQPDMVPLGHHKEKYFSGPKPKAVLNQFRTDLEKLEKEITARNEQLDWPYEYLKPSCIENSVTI
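Purified human 12hLO at 150 nM in 25 mM Hepes, 0.01% Triton X-100, pH 7.0, preincubated 15 min at room temperature with compound. Reaction started with 40 uM arachidonic acid, 30 min at room temperature. Hydroperoxide measured by Fe-xylenol orange, 573/405 nm absorbance ratio.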
HT1080-NT tox – kills 2HG-producing HT-1080-NT fibrosarcoma cells; HT-1080-NT fibrosarcoma viability, CellTiter-Glo ATP luminescence, 48 h; Potency, µM (doses to about 46.1 µM), for inactives: at the top dose activity, negative = less viability, usual class: cytotoxic; 1.6% of 360,000 active;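 further: NT is the 2HG producing partner of a matched IDH1 knockdown line; potency means the concentration at half of the fitted maximal effect; 0% = DMSO-treated cells and -100% = media-only wells without cells; nearly all actives have a fitted effect of over 55% in size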
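Viability of the 2HG-overproducing fibrosarcoma line after 48 hours of compound exposure at 37 degrees C was determined by luminescence with CellTiter-Glo, and concentration-effect curves were then fitted and categorized.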
TDP1 cell CPT – growth inhibition of DT40 Tdp1-/-;hTDP1 cells with camptothecin (screen for TDP1 inhibitors). Potency, µM (top dose mostly 46.2 µM), without a hit: top-dose activity change, negative = growth inhibition, hits mostly inhibitors. 12% of 420,000 active. chicken DT40 Tdp1-/-;hTDP1 cells + 20 nM CPT, ATP luminescence, 48 h; further: potency means the concentration at half of the fitted maximal effect; nearly all actives have a fitted effect of over 55% in size
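Cell growth measured by CellTiter-Glo luminescence after a minimum 48 h, 37 C compound exposure with 20 nM CPT in Tdp1-knockout DT40 cells stably expressing hTDP1, seeded 400/well; qHTS titration format.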
Active calls of the source: *. The sample as a whole holds a higher share of hits than the screen did. Unless noted, the call rests on the fitted dose curve; in most records, active means well fitted curve in the direction sought with a large enough effect; inconclusive means small, poorly fitted or top-dose-only effect, or another doubt; inactive means no such curve, though single readings can be large; an effect the other way counts as inactive or inconclusive. Unless noted, on the % scale 0 is the no-effect control and ±100 the full control effect.

What do the screens show for `CCOC(=O)N1CCC(n2c(SCC(=O)c3ccccc3)nc3ccsc3c2=O)CC1`?
HT1080 IDH1KD tx: 10%; TDP1 cell noCPT: 2.9µM*; IL-1B inflam inh: -16; ALOX12 inh: -13%; HT1080-NT tox: 1%; TDP1 cell CPT: 2.6µM*

Results for CCO[C@H]1C[C@@H](O)C12CCN(c1ccnc(OC)c1C#N)CC2 ?
ALOX12 inh: 48%

Results for COc1cccc(CNC(=O)N2c3ccccc3CC2c2noc(C3CCOCC3)n2)c1 (stereo unspecified) ?
ALOX12 inh: 53%

Results for COC(=O)c1cc(OC(=O)c2ccncc2)cc(C(=O)OC)c1 ?
ALOX12 inh: -17%

Results for Cc1ccc(NC(=O)/C=C/c2cccs2)c([N+](=O)[O-])c1 ?
HT1080 IDH1KD tx: -22%; TDP1 cell noCPT: 23µM*; IL-1B inflam inh: -17; ALOX12 inh: -21%; HT1080-NT tox: inconclusive; TDP1 cell CPT: 13µM*

What do the screens show for `CN(C)C(CNC(=O)C1CCN(S(=O)(=O)c2ccc(Cl)cc2)CC1)c1ccccc1` (stereo unspecified)?
HT1080 IDH1KD tx: -5%; TDP1 cell noCPT: -27%; IL-1B inflam inh: -16; ALOX12 inh: 59%; HT1080-NT tox: -22%; TDP1 cell CPT: 5%

What do the screens show for `O=S(=O)(N(Cc1ccccc1)[C@H](CO)Cc1ccccc1)N(Cc1ccccc1)[C@H](CO)Cc1ccccc1`?
HT1080 IDH1KD tx: -4%; TDP1 cell noCPT: inconclusive; IL-1B inflam inh: 3; ALOX12 inh: 5%; HT1080-NT tox: -5%; TDP1 cell CPT: inconclusive

Results for Cc1cccc(NC(=S)N(Cc2ccco2)C(C)c2cccs2)c1 (stereo unspecified) ?
HT1080 IDH1KD tx: -7%; TDP1 cell noCPT: inconclusive; IL-1B inflam inh: -23; ALOX12 inh: inconclusive; HT1080-NT tox: 2%; TDP1 cell CPT: 29µM*

How did Cc1cc(Cl)ccc1NC(=O)CN1CCCC1 do in these assays?
HT1080 IDH1KD tx: 17%; TDP1 cell noCPT: -1%; IL-1B inflam inh: -4; ALOX12 inh: 6%; HT1080-NT tox: 13%; TDP1 cell CPT: 13%

Results for N#CC1=C(N)N(c2ccccc2)C(c2ccco2)C1(C#N)C#N (stereo unspecified) ?
HT1080 IDH1KD tx: inconclusive; TDP1 cell noCPT: inconclusive; IL-1B inflam inh: -29; ALOX12 inh: -9%; HT1080-NT tox: -12%; TDP1 cell CPT: inconclusive

Results for Cc1ccc(C2CC(c3cccs3)=NN2C(=O)CCl)cc1 (stereo unspecified) ?
HT1080 IDH1KD tx: 4.1µM*; TDP1 cell noCPT: 2.9µM*; IL-1B inflam inh: -106*; ALOX12 inh: inconclusive; HT1080-NT tox: 4.6µM*; TDP1 cell CPT: 2.6µM*

What do the screens show for `CCN(CC)c1ccc(S(=O)(=O)N2CCOCC2)cc1NC(=O)COC(=O)/C=C/c1ccco1`?
HT1080 IDH1KD tx: 1%; TDP1 cell noCPT: 26µM*; IL-1B inflam inh: -1; ALOX12 inh: -17%; HT1080-NT tox: 4%; TDP1 cell CPT: 23µM*

What do the screens show for `CCCC(=O)Nc1ccccc1-c1nnn(CC(=O)Nc2ccc(OC)cc2)n1`?
HT1080 IDH1KD tx: -12%; TDP1 cell noCPT: 21µM*; IL-1B inflam inh: 7; ALOX12 inh: 5%; HT1080-NT tox: -10%; TDP1 cell CPT: inconclusive

What do the screens show for `COc1ccc(NC(=S)N(Cc2ccc(N(C)C)cc2)Cc2ccco2)cc1`?
HT1080 IDH1KD tx: -7%; TDP1 cell noCPT: inconclusive; IL-1B inflam inh: -76*; ALOX12 inh: 16%; HT1080-NT tox: -14%; TDP1 cell CPT: 2%

What do the screens show for `CCCCCC[N+](C)(C)CC/C=C1/c2ccccc2Sc2ccc(Cl)cc21`?
HT1080 IDH1KD tx: -24%; TDP1 cell noCPT: 5.8µM*; IL-1B inflam inh: -24; ALOX12 inh: inconclusive; HT1080-NT tox: -20%; TDP1 cell CPT: 7.3µM*

Results for CN(c1ccccc1)S(=O)(=O)c1cccc(C(=O)NCC(c2cccs2)N2CCOCC2)c1 (stereo unspecified) ?
HT1080 IDH1KD tx: 0%; TDP1 cell noCPT: 16µM*; IL-1B inflam inh: 15; ALOX12 inh: 2%; HT1080-NT tox: -3%; TDP1 cell CPT: inconclusive

How did COC(=O)c1ccccc1NC(=O)c1ccccc1OC(F)F do in these assays?
ALOX12 inh: -21%

How did COc1ccc(C)cc1-n1c(SCC(=O)Nc2ccc3c(c2)OCO3)nc2ccccc2c1=O do in these assays?
ALOX12 inh: 0%

Results for CC(=O)c1ccc(N2CCN(S(=O)(=O)c3cc(-c4noc(C)n4)ccc3C)CC2)cc1 ?
TDP1 cell noCPT: 2%; ALOX12 inh: -12%; TDP1 cell CPT: inconclusive

How did CCC/C(O)=C1\C(=O)CC(C)(C)CC1=Nc1ccc(OC)cc1 do in these assays?
HT1080 IDH1KD tx: -4%; TDP1 cell noCPT: 15µM*; IL-1B inflam inh: -20; ALOX12 inh: -1%; HT1080-NT tox: -15%; TDP1 cell CPT: inconclusive

How did NC1(C#Cc2ccc3oc(=O)c(-n4cc(C5(O)CCCCC5)nn4)cc3c2)CCCCC1 do in these assays?
HT1080 IDH1KD tx: -6%; TDP1 cell noCPT: -17%; IL-1B inflam inh: -14; ALOX12 inh: inconclusive; HT1080-NT tox: 0%; TDP1 cell CPT: -1%

Results for COc1cc2c(cc1OC)CN(C(=O)CCCN1C(=O)c3ccccc3C1=O)CC2 ?
HT1080 IDH1KD tx: -7%; TDP1 cell noCPT: -17%; IL-1B inflam inh: 45; ALOX12 inh: 9%; HT1080-NT tox: 5%; TDP1 cell CPT: -11%

Results for CCN1C(=O)Cc2cc(C(=O)NCc3ccc(F)cc3Cl)ccc21 ?
ALOX12 inh: 39%

How did O=C(c1ccc2c(=O)n(Cc3ccccc3)c(=S)[nH]c2c1)N1CCOCC1 do in these assays?
HT1080 IDH1KD tx: -13%; TDP1 cell noCPT: -28%; IL-1B inflam inh: 38; ALOX12 inh: 1%; HT1080-NT tox: 0%; TDP1 cell CPT: -20%

Results for CCOC(=O)c1c(C)[nH]c(C(=O)Cn2cnc3ccccc3c2=O)c1C ?
ALOX12 inh: -17%

Results for O=C(CCCc1nc2ccccc2o1)NCc1ccc(Cl)cc1 ?
ALOX12 inh: 15%
